# ELG1 genotoxic – inducers of genotoxicity in HEK293T ELG1-luciferase cells. HEK293T ELG1-luciferase reporter, luminescence, 16 h. Potency, µM (doses to about 46 µM), inactives show at the top dose activity change, positive = activation, actives largely listed as activators. actives 1.3% (n = 330,000); note: % of control where 0% means no effect; nearly all actives have a fitted effect of over 60% in size
#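 Quantitative HTS format in 1536-well plates. HEK293T ELG1-luciferase reporter cells receive test compound and are incubated 16 hr at 37 °C, 5% CO2; ONE-Glo added, 30 min room temperature, then luminescence read.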
# p53 reactivator – restores transcriptional activity of mutant p53 | H1299 p53-A138V BP100-luciferase reporter, luminescence, 24 h | Potency, µM (highest dose often 92.2 µM), inactives show at the top dose activity change, positive = activation, most hits filed as activators | actives 0.063% (n = 320,000) | AID 504706; note: % of control where 0% means no effect; nearly all actives have a fitted effect of over 45% in size
#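 H1299 (p53-null), stable ts p53-A138V + BP100-Luc; 1000 cells/well, Opti-MEM/10% FBS; cpd 4 pt, 1:5; 24 h, 37 deg C, 5% CO2; detection reagent 10 min RT; luminescence.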
# NPC1 prom act – activates the NPC1 promoter. Huh7 NPC1 promoter luciferase reporter, 24 h. actives 2.4% (n = 320,000). AID 485313. Potency, µM (highest dose often 9.22 µM), for the others: at the highest dose activation, most hits filed as activators; note: % of control where 0% means no effect; nearly all actives have a fitted effect of over 60% in size
#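 Luminescence from an NPC1 promoter-driven luciferase reporter in stably transfected Huh7 cells was measured after 24 h compound treatment at 37 °C, followed by 10 min ambient incubation with luciferase detection reagent.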
# Rab9 promoter act – activates the Rab9 promoter; actives 2.8% (n = 320,000); Huh7 Rab9 promoter-luciferase reporter, luminescence, 24 h; AID 485297; Potency, µM (series often up to 9.22 µM), without a hit: top-dose activation, negative = inhibition, most hits filed as activators; note: % of control where 0% means no effect; nearly all actives have a fitted effect of over 60% in size
#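 Promoter activation is measured as luciferase luminescence in Huh7 cells stably transfected with a Rab9 promoter–luciferase construct, following 24 h compound exposure at 37 °C and 10 min reagent incubation at ambient temperature.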
# SMN2 splice enh – enhancers of SMN2 splice variant expression. HEK293 SMN2-luciferase splicing reporter, luminescence, 30-36 h. Potency, µM (top dose mostly 46.1 µM), inactives show top-dose activity change, positive = activation, usual class: activators. actives 2.8% (n = 210,000). AID 1458; note: % of control where 0% means no effect; nearly all actives have a fitted effect of over 55% in size
#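 qHTS luciferase splicing reporter: luminescence rises when SMN2 exon 7 is included in transfected HEK293 cells. Compound exposure lasted 30-36 h at 37C, with 4.5 mM final sodium butyrate as control, followed by a ONE-Glo read.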
# FLuc modulator – firefly luciferase modulation, counter-screen for miR-21 project; actives 6.9% (n = 360,000); purified FLuc, Km substrates, luminescence inhibition; Potency, µM (titrated, usually from 57.5 µM), for the others: at the top dose activity change, negative = inhibition, hits mostly inhibitors; AID 588342; P08659;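 note: plate controls were vehicle for no effect and reference inhibitor for full effect; nearly all actives have a fitted effect of over 55% in size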
# Target sequence (P08659 whole entry, looked up): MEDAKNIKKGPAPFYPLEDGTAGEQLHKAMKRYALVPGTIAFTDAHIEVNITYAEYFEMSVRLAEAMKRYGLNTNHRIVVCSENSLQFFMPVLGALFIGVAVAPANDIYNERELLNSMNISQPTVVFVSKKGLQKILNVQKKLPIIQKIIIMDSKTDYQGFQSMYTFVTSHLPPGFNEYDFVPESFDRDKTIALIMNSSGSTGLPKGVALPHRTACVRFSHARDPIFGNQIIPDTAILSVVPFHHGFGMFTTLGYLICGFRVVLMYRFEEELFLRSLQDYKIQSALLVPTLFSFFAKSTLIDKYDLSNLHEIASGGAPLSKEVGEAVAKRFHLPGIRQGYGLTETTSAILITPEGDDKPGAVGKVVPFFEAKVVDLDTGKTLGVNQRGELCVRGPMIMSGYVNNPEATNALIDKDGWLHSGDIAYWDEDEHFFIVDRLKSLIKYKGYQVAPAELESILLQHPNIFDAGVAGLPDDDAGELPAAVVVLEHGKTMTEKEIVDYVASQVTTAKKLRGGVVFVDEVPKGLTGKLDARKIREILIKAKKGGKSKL
#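 Biochemical qHTS of compounds, final roughly 60 µM downward over six points, against 10 nM purified firefly luciferase using Km concentrations of substrates (10 uM D-luciferin, 10 uM ATP) in Tris acetate pH 7.5 buffer; luminescence output.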
# An asterisk follows results filed as active; ? = inconclusive; · = no result shown; [ ] = another dose, or the depositor's remark. Sampled rows, rich in hits. Any-hit rate of the full collection: about 7.4%. Calls come from the whole dose curve; as a rule, active = well fitted curve in the direction sought with a large enough effect; inconclusive = small, poorly fitted or top-dose-only effect, or another doubt; inactive = no such curve, though single readings can be large; an effect the other way counts as inactive or inconclusive. Potency is the fitted concentration of half-maximal effect.
SMILES,ELG1 genotoxic,p53 reactivator,NPC1 prom act,Rab9 promoter act,SMN2 splice enh,FLuc modulator
Cc1ccc(N=Cc2c(O)c3ccccc3oc2=O)c(C)c1,4%,·,-3%,1%,·,0.21µM*
CC(C)C[C@@H](CC(=O)N[C@@H](CCCN)CC(=O)N[C@@H]1CCCC[C@H]1C(=O)N[C@H](CC(=O)N[C@@H](CCC(=O)O)CC(=O)O)Cc1ccccc1)NC(=O)[C@@H]1CCCC[C@H]1N,·,·,·,·,-1%,·
Cc1cc(C(=O)Nc2ccccc2C(=O)O)ccc1NC(=O)COc1cccc(C)c1C,29%,-5%,16%,14%,·,6µM*
CC(C)(C)c1ccc(Oc2ccc(NC(=O)C3CC=CCC3C(=O)O)cc2)cc1 (centres undefined),-1%,-5%,2%,-8%,16µM*,27µM*
C=C(C)C1Cc2cc3ccc(=O)oc3cc2O1 (centres undefined),?,?,14%,?,-11%[1.84 µM],13µM*
Cc1ccc(C(=O)O/N=C(\N)c2ccc(Br)cc2)cc1,13µM*,?,28%,29%,10%,2.4µM*
CSc1ccc(CCNC(=O)Cn2ncc3c(=O)oc4ccc(C)cc4c32)cc1,·,·,·,·,4%,-2%
COc1cccc(-c2ccc3c(N)c(C(=O)c4ccc(Cl)cc4)sc3n2)c1,·,·,·,·,-7%,4%
Cc1c(C(=O)Nc2ccc(Br)cc2)cnn1C,?,?,?,?,13µM*,13µM*
CCCOc1ccc(-c2nnc(-c3ccco3)o2)cc1,?,?,0.5µM*,0.45µM*,?,0.76µM*
Nc1cccc2c1C(=O)N(C(=O)/C=C/c1cccc(Br)c1)C2=O,8%,-10%,-8%,-8%,·,?
O=C(N/C=C/c1ccccc1)c1ccccc1,?,?,1.1µM*,1.3µM*,·,2.1µM*
CCCNC(=O)c1csc(Nc2cccc3ccccc23)n1,-6%,-6%,-1%,-3%,·,?
CN(C)S(=O)(=O)c1cccc(NC(=S)N/N=C/c2ccc(O)c(O)c2O)c1,-17%,-7%,-4%,-4%,·,13µM*
COc1ccc(Cl)cc1NC(=S)NNC(=O)c1cccs1,-4%,3%,-2%,-10%,·,27µM*
COc1ccc(C(CC(=O)Nc2ccc(Br)cn2)N2Cc3ccccc3C2=O)cc1 (centres undefined),·,·,·,·,·,1%
CC1=NN(C(N)=S)C(=O)C1N=Nc1ccccc1C(=O)O (centres undefined),-4%,·,-2%,7%,·,5%
CN(C)c1ccc(C(=O)c2ccccc2)cc1,17%,25%,?,3.2µM*,29%,11µM*
C=C[C@](C)(O)CCC1C(=C)CC(O)C2C(C)(C)CCCC12C (some centres undefined),·,·,·,·,-27%,·
COC(=O)c1ccc(OC)c(CN2C(=O)N(c3ccc(C(C)=O)cc3)S(=O)(=O)c3ccccc32)c1,·,·,·,·,·,7%
CC(=O)c1ccc(N2C(=O)N(Cc3ccc(F)cc3)c3ccccc3S2(=O)=O)cc1,·,·,·,·,·,-7%
CCOC(=O)N1CCN(S(=O)(=O)c2c[nH]c(C(=O)OC)c2)CC1,0%,-3%,0%,2%,·,0%
c1ccc(COc2ccc(-c3csnn3)cc2)cc1,26%,13%,1.8µM*,2.8µM*,?,2.4µM*
C/C=N/NC(=O)c1cc(Br)ccc1O,-1%,10%,1%,-3%,-10%,6%
Cc1cc(C)n(-c2ccc(C(=O)N3CCN(S(=O)(=O)c4ccc(Cl)cc4)CC3)cc2)n1,0%,-12%,4%,7%,·,-9%
CC(=C(CCOP(=O)(O)O)SC(=O)c1ccccc1)N(C=O)Cc1cnc(C)nc1N,·,·,·,·,5%,·

# Screening results: PubChem BioAssay, National Center for Advancing Translational Sciences (NCATS)
